In paper PMC4336329 (PLoS ONE, 2015):
Hit rate of the full screen: of about 310,000 compounds, about 14,000 (4.5%) showed an effect of 50% or more. The effect is printed as a negative number. Many of the other results were omitted from the sample, so strong results are more common in it than they were.

Biological target: human ether-à-go-go-related gene (hERG) potassium channel (human, UniProt Q12809)
Experiment: primary screen, population patch clamp on CHO cells stably expressing hERG; higher = less effect of the substance
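Further: peak tail current of the secondary pulse compared with the same well before compound.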

Sequence of human ether-à-go-go-related gene (hERG) potassium channel (Q12809 whole entry, looked up): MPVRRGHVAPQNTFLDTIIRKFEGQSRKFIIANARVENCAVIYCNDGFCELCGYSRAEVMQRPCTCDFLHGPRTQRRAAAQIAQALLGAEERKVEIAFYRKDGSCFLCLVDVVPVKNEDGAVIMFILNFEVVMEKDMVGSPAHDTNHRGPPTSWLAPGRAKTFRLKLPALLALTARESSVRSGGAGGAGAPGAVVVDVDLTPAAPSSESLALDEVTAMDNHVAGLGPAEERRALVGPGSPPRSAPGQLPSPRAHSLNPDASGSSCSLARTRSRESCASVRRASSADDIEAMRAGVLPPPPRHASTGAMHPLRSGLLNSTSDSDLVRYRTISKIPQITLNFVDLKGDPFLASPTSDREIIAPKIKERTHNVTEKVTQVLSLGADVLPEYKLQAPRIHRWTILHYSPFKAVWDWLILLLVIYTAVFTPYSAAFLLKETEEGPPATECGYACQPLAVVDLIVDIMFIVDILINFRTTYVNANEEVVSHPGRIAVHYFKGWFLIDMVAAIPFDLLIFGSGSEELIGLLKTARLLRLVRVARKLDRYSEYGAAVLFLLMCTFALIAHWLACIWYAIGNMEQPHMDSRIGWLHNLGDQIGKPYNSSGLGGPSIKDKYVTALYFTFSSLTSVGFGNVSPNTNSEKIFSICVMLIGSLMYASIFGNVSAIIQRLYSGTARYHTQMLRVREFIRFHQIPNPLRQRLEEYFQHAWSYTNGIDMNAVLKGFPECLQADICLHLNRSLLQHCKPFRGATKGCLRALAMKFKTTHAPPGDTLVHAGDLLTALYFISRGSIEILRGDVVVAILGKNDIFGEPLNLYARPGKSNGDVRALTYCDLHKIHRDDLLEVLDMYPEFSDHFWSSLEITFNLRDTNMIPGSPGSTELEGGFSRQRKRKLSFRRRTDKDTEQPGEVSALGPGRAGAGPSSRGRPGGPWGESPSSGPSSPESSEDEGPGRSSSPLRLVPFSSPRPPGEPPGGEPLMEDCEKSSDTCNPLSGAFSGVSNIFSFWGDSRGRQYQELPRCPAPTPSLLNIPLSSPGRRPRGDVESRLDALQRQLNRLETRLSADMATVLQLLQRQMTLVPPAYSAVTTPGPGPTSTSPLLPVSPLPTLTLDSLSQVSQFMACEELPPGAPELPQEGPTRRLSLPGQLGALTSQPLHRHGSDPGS

Compound	hERG current change (%, negative = inhibition) at 10uM
CCOC(=O)C(=O)Nc1nc(-c2ccccc2)c(-c2ccccc2)o1	-32.1%
COc1cccc(C(=O)NC2CC(C)(C)Cc3c2cnn3-c2cccc(F)c2)c1OC (centres unmarked)	-52.3%
O=C(CCn1nc(-c2ccccc2)ccc1=O)N1CCN(c2ccccn2)CC1	-53.1%
Cl.NC(N)=NC(N)=Nc1ccc(SC(F)(F)F)cc1	-21.3%
Clc1ccc(-c2cnc3n2CCC3)cc1	-23.1%
C=CCn1c(SCC(=O)c2cccs2)nc2sc(CC)cc2c1=O	-4.31%
Cc1ccc(OCCCN(C)C)c(Br)c1	-20.6%
C/C=C(\C)CN1CCN(c2cc(C)ccc2C)CC1	6.08%
OCCOc1cccc(CN2CCC(CO)(CCOc3ccccc3)CC2)c1	-51.3%
CS(=O)(=O)Nc1cccc(C2=NN(S(C)(=O)=O)C(c3ccccc3)C2)c1 (centres unmarked)	-30.9%
COCCCNCCCCOc1ccc(Br)cc1C.O=C(O)C(=O)O	-64.6%
O=[N+]([O-])c1cc([N+](=O)[O-])c2nonc2c1Nc1ccc(O)cc1	-56.9%
Cc1cccc(C2Nc3ccccc3C(=O)N2c2ccccc2)n1 (centres unmarked)	4.41%
Cc1cc(CNC(=O)CCc2nnc(CCCCc3ccccc3)o2)nn1C	38.1%
CCCc1c(C)nc2ccc(OC)cc2c1SCCC(=O)O	10.4%
CCO[C@@H]1OC(C(=O)NCc2ccccc2)=C[C@H](c2coc3ccccc3c2=O)[C@H]1CCCO	-47.5%
COc1ccc(N2CC(O)(c3ccc(F)cc3)[N+]3=C2CCCC3)cc1.[Br-] (centres unmarked)	-3.37%
CCOC(=O)C1=C(N)N2C(=O)C(C)SC2=C(C(=O)OCC)C1c1cc(OC)c(OC)c(OC)c1 (centres unmarked)	1.27%
CCCCc1ccc(NC(=O)CC(C)C)cc1	-6.78%
O=C(NCCc1ccccc1)c1ccc(Cl)c(S(=O)(=O)N2CCCC2)c1	-23.1%
COc1cccc(CC2(CO)CCCN(Cc3nc(-c4cccs4)oc3C)C2)c1 (centres unmarked)	-64.5%

Compound	hERG current change (%, negative = inhibition) at 10uM
CCOC(=O)Cn1nnnc1CN(CCc1ccccc1)Cc1cc2cc(CC)ccc2[nH]c1=O	-4.43%
COc1ccc(C(=O)N2CCN(c3cccc(Cl)c3)CC2)cc1	-36%
Cc1cc(C)nc(N/N=C/c2cn[nH]c2-c2ccc(F)cc2)n1	8.66%
COc1cc2c3cc1Oc1cc(ccc1O)C[C@@H]1c4c(cc(OC)c(O)c4Oc4ccc(cc4)C[C@H]3N(C)CC2)CCN1C	-37%
CC(CCc1ccccc1)NC(=O)CN1CCN(c2ccccc2)CC1 (centres unmarked)	-55.8%
CCOc1ccc(-c2c(C)n([O-])c3c([n+]2=O)CCCC3)cc1	-1.2%
CCn1c(=O)n(CC)c2cc(NS(=O)(=O)c3ccccc3)ccc21	-68.7%
Cc1cccc(OCC(O)CN2CCN(S(=O)(=O)c3ccc(C)cc3C)CC2)c1 (centres unmarked)	-17.5%
CC(C)(C)C(=O)N1CCN(c2ccc([N+](=O)[O-])cc2-n2cccc2)CC1	-26.3%
CCn1cnc2cc(NCc3cccs3)ccc21	-15.9%
COc1cccc(-n2c(CN3CCN(c4ccccc4)CC3)nc3ccc([N+](=O)[O-])cc3c2=O)c1	-8.34%
C=CCCN(Cc1ccccc1)S(=O)(=O)c1ccccc1Br	3.42%
CN1C[C@H](CO)C=C2c3cccc4[nH]cc(c34)C[C@H]21	4.32%
COc1ccc(NC(=O)C2CCN(C(=O)Nc3ccccc3)CC2)cc1S(=O)(=O)N(C)C	12.5%
Fc1ccc(N2N=C(c3cccs3)CC2c2ccccc2)cc1 (centres unmarked)	8.89%
CCN(CC1CCCO1)C(=O)c1cc(COc2ccccc2SC)on1 (centres unmarked)	-85.6%
Cc1cccc(NC(=O)CCN2C(=O)c3cccc([N+](=O)[O-])c3C2=O)c1	10.8%
C#Cc1ccc([C@@H]2C=C(C(=O)Nc3ccccc3)O[C@H](OCC)[C@H]2CCCO)cc1	-22.2%
Cn1c(COc2cccc3cccnc23)nnc1SCC(=O)O	9.13%
O=C(c1ccco1)N1CCN(c2ncccn2)CC1	-18.2%
COc1cc(/C=N/n2cnnc2)ccc1OCc1ccccc1	6.55%

Compound	hERG current change (%, negative = inhibition) at 10uM
N#CC1(NC(=O)CN2C(=O)c3ccc([N+](=O)[O-])cc3C2=O)CCCCC1	4.83%
COc1ccccc1NC(=O)c1c(C)oc2c1CCCC2	4.78%
COc1ccc(CC(=O)OCC(=O)Nc2ccc(OC(F)F)cc2)cc1OC	-19.7%
CC(C)(C)NC(=O)N1CCCN(c2ccc(C(F)(F)F)cn2)CC1	-0.47%
CCOC(=O)C1(Cc2ccccc2C(F)(F)F)CCN(CCCn2cccn2)CC1	-82.1%
CCOc1ccccc1NC1=CC(=O)CC(c2ccccc2)C1 (centres unmarked)	-16.9%
Cc1oc(-c2cccs2)nc1CN1CCC(CO)(CCOc2ccccc2)CC1	-67%
COc1ccc(CN2CC(=O)N(c3ccc(C)c(C)c3)C2=S)cc1OC	12.2%
Cn1c(=O)cc(SCC(=O)NCCCN2CCOCC2)c2ccccc21	-2.51%
CCCCC1OC23CCCCC2C(C#N)(C(=N)O3)C1(C#N)C#N (centres unmarked)	4.17%
COc1cc(C)c(C(=O)Oc2cc(C)c(C(=O)O)c(O)c2)c(O)c1	11.5%
Cl.c1ccc2c(c1)nc1n2CCN1CCN1CCCC1	-3.08%
CCc1ccccc1NC(=O)CN1CCN(C(=O)CCC(=O)N2CCC(c3ccccc3)=N2)CC1	-58%
Cc1ccc(-n2ncc(C(=O)NCC3CCN(C4CCCC4)C3)c2C2CCN(C(=O)OC(C)(C)C)CC2)cc1 (centres unmarked)	-20.4%
CC(C)Nc1ccc(Nc2ccccc2)cc1	-0.32%
O=C(Nc1cccc(-c2cccc(Cl)c2)c1)C1CCN(C2CCC2)CC1	-73.7%
O=Cc1ccnc(-c2ccc(OC(=O)c3ccco3)cc2)n1	7.26%
CC(Cc1cnccn1)NCc1c(C(=O)N2CCCCCCC2)nc2ccc(Cl)cn12 (centres unmarked)	-12.8%
CCN(CC(=O)Nc1c(F)cccc1F)C(=O)CSc1nc2ccccc2o1	-1.64%
O=[N+]([O-])/C(C(Cl)=C(Cl)Cl)=C(/Sc1ccccc1)N1CCCCC1	4.71%
COC(=O)c1c(C)c2c(C)cc3ccccn3c-2c1C(=O)OC	-4.02%

Compound	hERG current change (%, negative = inhibition) at 10uM
COc1ccc(-c2noc(CN(C(=O)c3c(-c4ccccc4Cl)noc3C)C(C)C)n2)cc1	14.8%
CCc1c(C)nc2ncnn2c1N1CCC(C(=O)Nc2ccccc2)CC1	-44.4%
Cc1cccc(C)c1NC(=O)CN(C)C(=O)c1cccc(NS(=O)(=O)c2ccccc2)c1	-4.78%
Cc1ccc(CCNC(=O)C23CN(Cc4ccccc4)CC2C(c2cccc([N+](=O)[O-])c2)=NO3)cc1 (centres unmarked)	-14.8%
COc1ccc(N2CCN(C(=O)CCNS(=O)(=O)c3ccc(Br)s3)CC2)cc1	-50.6%
O=C1c2ccc(-c3ccc4c(c3)C(=O)N(CCO)C4=O)cc2C(=O)N1CCO	14.6%
COC(=O)C1=C(C)OC(N)=C(C#N)C1c1cc(C)sc1C (centres unmarked)	-0.682%
CCOc1cc(OCC)nc(S(C)(=O)=O)n1	-0.891%
O=C(Nc1ccc(SC(F)F)cc1)C1CC(=O)N(Cc2ccccc2)C1 (centres unmarked)	-48%
CCCN(CCO)Cc1cccc(Br)c1	-0.752%
CCN(CC(=O)NC1CCS(=O)(=O)C1)S(=O)(=O)c1cc(C)ccc1C (centres unmarked)	10.2%
O=C(Nc1nccs1)C1CCCCN1S(=O)(=O)c1ccccc1 (centres unmarked)	4.8%
O=[N+]([O-])c1ccc(NCCCNS(=O)(=O)c2ccccc2)c(Cl)c1	-14.3%
Cl.OC(COc1ccc(OCC(O)CN2CCCCCC2)cc1)CN1CCCCCC1 (centres unmarked)	9.75%
OC(COc1ccccc1)CN1CCN(C(c2ccccc2)c2ccccc2)CC1 (centres unmarked)	-69.6%
Cc1ccc(-c2nc3cnccn3c2Nc2ccc3c(c2)OCCO3)o1	-23.8%
CN(C)c1nc(N)nc(-c2nc3ccccc3s2)n1	-3.77%
COc1ccc(OCC(O)CNC(=O)c2ccc(OC)cc2)cc1 (centres unmarked)	14.9%
COc1ccccc1-c1cc(C(F)(F)F)nc(S(=O)(=O)CCCC(=O)N2CCOCC2)n1	2.47%
CC1(C)CNc2cc([N+](=O)[O-])ccc2S1	6.88%
